Test results published in PubChem BioAssay (EPA / NIEHS).
Activity calls are given as the source filed them. The calls were made as follows: active = hit-call score of the fitted dose curve at least 0.9, where 1 is the maximum; inactive = score below 0.9.

What follows are compounds tested on Monocyte Chemoattractant Protein-1 (MCP1), CCL2 (gene 6347) (assay: BSK_3C_MCP1: BioMAP Diversity Plus: 3C Assay for Monocyte Chemoattractant Protein-1 (MCP1) Biomarker Activity (AID 2283017)). Conditions: primary human endothelial cells (HUVEC); actives raise or lower the signal.
Method in brief: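 ELISA read-out of MCP-1 from human umbilical vein endothelial cell cultures harvested 24 h post-dosing. Gain or loss of signal was fitted relative to DMSO.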
`On1ccccc1=S` was tested, and the AC50 was 28.8 µM (active). With `O=C1OC(=O)C2C3C=CC(C3)C12` (configuration not stated) the outcome was “inactive”. For `CCOCCOCCOCCO`, the outcome was “inactive”. With `CC(=O)OCCC(C)C` the outcome was “inactive”. For `COCCOc1cc2cc(C(=O)NC3CCN(C(C)C)CC3)n(CC(=O)Nc3ccc(Cl)cn3)c2cn1`, the outcome was “inactive”. `CC(=O)OC[C@H]1O[C@@](COC(C)=O)(O[C@H]2O[C@H](COC(C)=O)[C@@H](OC(C)=O)[C@H](OC(C)=O)[C@H]2OC(C)=O)[C@@H](OC(C)=O)[C@@H]1OC(C)=O` was tested, and the outcome was “inactive”. In the case of `O=C(CCCCCCCCc1cccnc1)N1CCC(C=C(c2ccccc2)c2ccccc2)CC1`, the AC50 is reported as 8.66 µM (active). In the case of `O=c1n(CC2CO2)c(=O)n(CC2CO2)c(=O)n1CC1CO1` (configuration not stated), the AC50 is reported as 20 µM (active). With `COC(=O)CC(=O)OC` the outcome was “inactive”. With `CCCCCCCCCCCCCCCO` the AC50 was 32.6 µM (active). With `CC(C)=CCC/C(C)=C\CO` the outcome was “inactive”. With `CC1=CC(=O)CC(C)(C)C1` the outcome was “inactive”. `CCOc1cccc(-n2cc(C(=O)N3CCN(c4cc(C(=O)O)c5ccccc5c4)CC3)nc2-c2ccc(C)cc2)c1` was tested, and the AC50 was 23 µM (active). `CC(C)CC(C)(O)C#CC(C)(O)CC(C)C` (configuration not stated) was tested, and the outcome was “inactive”. With `CCCC(=O)OCC` the outcome was “inactive”. For `Cn1c(=O)cc(Oc2ccc(F)cc2F)c2cnc(NCC(C)(C)O)nc21`, the AC50 was 3.14 µM (active). In the case of `CCCCCCc1ccc(O)cc1O`, the AC50 is reported as 32.5 µM (active). With `CN(C)c1ccc(N=NS(=O)(=O)O)cc1` the outcome was “inactive”. `CCC(C)(C)C(=O)O[C@H]1C[C@@H](C)C=C2C=C[C@H](C)[C@H](CC[C@@H]3C[C@@H](O)CC(=O)O3)[C@H]21` was tested, and the AC50 was 18.6 µM (active). `Nc1nc2ncc(CNc3ccc(C(=O)N[C@@H](CCC(=O)O)C(=O)O)cc3)nc2c(=O)[nH]1` was tested, and the outcome was “inactive”. In the case of `Cn1c(=O)c2c(ncn2C)n(C)c1=O`, the outcome is reported as “inactive”.

The compounds below were run on Monocyte Chemoattractant Protein-1 (MCP1), CCL2 (gene 6347) (assay: BSK_4H_MCP1: BioMAP Diversity Plus: 4H Assay for Monocyte Chemoattractant Protein-1 (MCP1) Biomarker Activity (AID 2283018)). Conditions: primary human endothelial cells (HUVEC); actives raise or lower the signal.
Method in brief: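 Human umbilical vein endothelial cells (4H system) dosed with chemical; MCP-1 measured by ELISA 24 h after dosing. Bidirectional curve fitting against DMSO negative control as baseline; parallel SRB total-protein staining tracks overt cytotoxicity.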
`COc1cccc(-c2ccc(/C=C\CN3CCCCCC3)cc2Cl)c1` was tested, and the AC50 was 25 µM (active). In the case of `On1ccccc1=S`, the AC50 is reported as 30.8 µM (active). In the case of `O=C(CCCCCCCCc1cccnc1)N1CCC(C=C(c2ccccc2)c2ccccc2)CC1`, the AC50 is reported as 5.75 µM (active). For `O=c1n(CC2CO2)c(=O)n(CC2CO2)c(=O)n1CC1CO1` (configuration not stated), the outcome was “inactive”. `CCCCCCCCCCCCCCCO` was tested, and the AC50 was 29.1 µM (active). With `C=CC(=C)CCC=C(C)C` the outcome was “inactive”. `CC1=CC(=O)CC(C)(C)C1` was tested, and the outcome was “inactive”. `CCOc1cccc(-n2cc(C(=O)N3CCN(c4cc(C(=O)O)c5ccccc5c4)CC3)nc2-c2ccc(C)cc2)c1` was tested, and the AC50 was 23.3 µM (active). `Cc1ccc(O)cc1` was tested, and the outcome was “inactive”. For `CCCC(=O)OCC`, the outcome was “inactive”. `Cn1c(=O)cc(Oc2ccc(F)cc2F)c2cnc(NCC(C)(C)O)nc21` was tested, and the outcome was “inactive”. In the case of `CN(C)c1ccc(N=NS(=O)(=O)O)cc1`, the outcome is reported as “inactive”. For `CCC(C)(C)C(=O)O[C@H]1C[C@@H](C)C=C2C=C[C@H](C)[C@H](CC[C@@H]3C[C@@H](O)CC(=O)O3)[C@H]21`, the AC50 was 0.392 µM (active). In the case of `Nc1nc2ncc(CNc3ccc(C(=O)N[C@@H](CCC(=O)O)C(=O)O)cc3)nc2c(=O)[nH]1`, the outcome is reported as “inactive”. With `O=C(O)c1cc(N=Nc2ccc(S(=O)(=O)Nc3ccccn3)cc2)ccc1O` the outcome was “inactive”. With `CCn1nc(Cc2ccccc2)cc1C1CCN(C[C@H]2C[C@H](N(C)[C@@H](C(=O)O)C(C)C)C[C@@H]2c2cccc(F)c2)CC1` the outcome was “inactive”.
